# According to PubChem BioAssay AID1159580 (chemical genetic matrix, 2015):
# “And” between values parts separate entries of the source, which are not always exact repeats. Identical values can stand only once. About 2,000 (36%) of roughly 5,500 compounds were called active. Not shown: some 18% with an inconclusive outcome. Cut-off read from the data, not from the text of the source: active = normalized growth mostly below about 0.91 (no sharp cut-off); inconclusive = no clear call, values can overlap the other calls; inactive = mostly above about 0.92. Some of the results follow.
# Assay: chemical genetic growth profiling, strain panel (AID 1159580);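 note: tested at 20 µM; growth read once vehicle control cultures reached saturation at 30 °C; 1 = growth at the plate median or of vehicle wells; lower values mean less growth of the strain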
# Conditions: S. cerevisiae deletion strains, growth OD
structure (smiles),measurement,setting,value
CC(=O)[C@H]1CCC2C3CCC4=CC(=O)CC[C@]4(C)C3CC[C@@]21C (some centres not stated),normalized growth,"locus YAL013W, strain DEP1, stronger effect = lower value",0.963 (inactive)
same,normalized growth,"locus YAL021C, strain ccr4, stronger effect = lower value",0.901 (active)
same,normalized growth,"locus YAL026C, strain drs2, stronger effect = lower value",0.936 (inactive)
same,normalized growth,"locus YAL030W, strain snc1, stronger effect = lower value",0.975 (inactive)
same,normalized growth,"locus YBL061C, strain skt5, stronger effect = lower value",0.968 (inactive)
same,normalized growth,"locus YBR009C, strain hhf1, stronger effect = lower value",0.909 (inactive)
same,normalized growth,"locus YBR021W, strain FUR4, stronger effect = lower value",0.93 (inactive)
same,normalized growth,"locus YBR023C, strain chs3, stronger effect = lower value",0.957 (inactive)
same,normalized growth,"locus YBR171W, strain sec66, stronger effect = lower value",0.933 (inactive)
same,normalized growth,"locus YBR229C, strain ROT2, stronger effect = lower value",0.981 (inactive)
same,normalized growth,"locus YBR231C, strain swc5, stronger effect = lower value",0.951 (inactive)
same,normalized growth,"locus YBR279W, strain paf1, stronger effect = lower value",0.994 (inactive)
same,normalized growth,"locus YCL011C, strain gbp2, stronger effect = lower value",0.971 (inactive)
same,normalized growth,"locus YCL016C, strain dcc1, stronger effect = lower value",0.963 (inactive)
same,normalized growth,"locus YCL029C, strain bik1, stronger effect = lower value",0.735 (active)
same,normalized growth,"locus YCL061C, strain MRC1, stronger effect = lower value",0.955 (inactive)
same,normalized growth,"locus YCL069W, strain vba3, stronger effect = lower value",0.976 (inactive)
same,normalized growth,"locus YCR088W, strain abp1, stronger effect = lower value",0.99 (inactive)
same,normalized growth,"locus YDL005C, strain med2, stronger effect = lower value",0.987 (inactive)
same,normalized growth,"locus YDL035C, strain GPR1, stronger effect = lower value",0.936 (inactive)
same,normalized growth,"locus YDL040C, strain nat1, stronger effect = lower value",0.981 (inactive)
same,normalized growth,"locus YDL074C, strain BRE1, stronger effect = lower value",0.862 (inactive)
same,normalized growth,"locus YDL101C, strain DUN1, stronger effect = lower value",0.977 (inactive)
same,normalized growth,"locus YDL134C, strain PPH21, stronger effect = lower value",0.962 (inactive)
same,normalized growth,"locus YDL185W, strain tfp1, stronger effect = lower value",0.923 (inactive)
same,normalized growth,"locus YDL192W, strain arf1, stronger effect = lower value",0.719 (active)
same,normalized growth,"locus YDR001C, strain nth1, stronger effect = lower value",0.98 (inactive)
same,normalized growth,"locus YDR069C, strain doa4, stronger effect = lower value",0.963 (inactive)
same,normalized growth,"locus YDR101C, strain arx1, stronger effect = lower value",0.908 (active)
same,normalized growth,"locus YDR137W, strain rgp1, stronger effect = lower value",0.49 (active)
same,normalized growth,"locus YDR150W, strain NUM1, stronger effect = lower value",0.983 (inactive)
same,normalized growth,"locus YDR159W, strain sac3, stronger effect = lower value",0.879 (inactive)
same,normalized growth,"locus YDR162C, strain NBP2, stronger effect = lower value",0.583 (active)
same,normalized growth,"locus YDR195W, strain ref2",1.29 [resistant] (active)
same,normalized growth,"locus YDR297W, strain sur2, stronger effect = lower value",0.972 (inactive)
same,normalized growth,"locus YDR318W, strain mcm21, stronger effect = lower value",0.671 (active)
same,normalized growth,"locus YDR334W, strain swr1, stronger effect = lower value",0.985 (inactive)
same,normalized growth,"locus YDR335W, strain msn5, stronger effect = lower value",0.948 (inactive)
same,normalized growth,"locus YDR388W, stronger effect = lower value",0.854 (active)
same,normalized growth,"locus YDR392W, strain spt3, stronger effect = lower value",0.247 (active)
same,normalized growth,"locus YDR502C, strain sam2, stronger effect = lower value",0.77 (active)
same,normalized growth,"locus YEL003W, strain gim4, stronger effect = lower value",0.931 (inactive)
same,normalized growth,"locus YEL037C, strain rad23, stronger effect = lower value",0.974 (inactive)
same,normalized growth,"locus YEL061C, strain CIN8 (second series), stronger effect = lower value",0.972 (inactive)
same,normalized growth,"locus YEL061C, strain CIN8, stronger effect = lower value",0.971 (inactive)
same,normalized growth,"locus YER015W, strain faa2, stronger effect = lower value",0.969 (inactive)
same,normalized growth,"locus YER016W, strain bim1, stronger effect = lower value",0.953 (inactive)
same,normalized growth,"locus YER110C, stronger effect = lower value",0.916 (inactive)
same,normalized growth,"locus YER111C, strain swi4, stronger effect = lower value",0.954 (inactive)
same,normalized growth,"locus YER155C, strain BEM2 (second series), stronger effect = lower value",0.555 (active)
same,normalized growth,"locus YER155C, strain BEM2, stronger effect = lower value",0.991 (inactive)
same,normalized growth,"locus YER167W, strain BCK2, stronger effect = lower value",0.93 (inactive)
same,normalized growth,"locus YFR010W, strain ubp6, stronger effect = lower value",0.994 (inactive)
same,normalized growth,"locus YGL078C, strain dbp3, stronger effect = lower value",0.961 (inactive)
same,normalized growth,"locus YGL086W, strain mad1, stronger effect = lower value",0.743 (active)
same,normalized growth,"locus YGL167C, strain pmr1, stronger effect = lower value",0.94 (inactive)
same,normalized growth,"locus YGL173C, strain kem1, stronger effect = lower value",0.91 (inactive)
same,normalized growth,"locus YGL227W, strain vid30, stronger effect = lower value",0.999 (inactive)
same,normalized growth,"locus YGL240W, strain doc1, stronger effect = lower value",0.906 (inactive)
same,normalized growth,"locus YGL248W, strain PDE1, stronger effect = lower value",0.968 (inactive)
same,normalized growth,"locus YGL253W, strain hxk2, stronger effect = lower value",0.879 (active)
same,normalized growth,"locus YGR078C, strain PAC10, stronger effect = lower value",0.898 (inactive)
same,normalized growth,"locus YGR135W, strain pre9, stronger effect = lower value",0.731 (active)
same,normalized growth,"locus YGR229C, strain SMI1, stronger effect = lower value",1.02 (inactive)
same,normalized growth,"locus YGR252W, strain gcn5, stronger effect = lower value",0.924 (inactive)
same,normalized growth,"locus YHR013C, strain ard1, stronger effect = lower value",1.06 (inactive)
same,normalized growth,"locus YHR027C, strain rpn1, stronger effect = lower value",0.97 (inactive)
same,normalized growth,"locus YHR030C, strain SLT2, stronger effect = lower value",0.925 (inactive) and 0.973 (inactive)
same,normalized growth,"locus YHR079C, strain IRE1 (second series), stronger effect = lower value",0.85 (active)
same,normalized growth,"locus YHR079C, strain IRE1, stronger effect = lower value",0.984 (inactive)
same,normalized growth,"locus YHR094C, strain hxt1, stronger effect = lower value",0.907 (active)
same,normalized growth,"locus YHR129C, strain ARP1, stronger effect = lower value",0.973 (inactive)
same,normalized growth,"locus YHR142W, strain chs7, stronger effect = lower value",0.85 (active)
same,normalized growth,"locus YHR200W, strain rpn10, stronger effect = lower value",0.884 (active)
same,normalized growth,"locus YIL066C, strain RNR3, stronger effect = lower value",0.902 (inactive)
same,normalized growth,"locus YIL073C, strain SPO22, stronger effect = lower value",0.893 (inactive)
same,normalized growth,"locus YIL125W, strain kgd1, stronger effect = lower value",0.958 (inactive)
same,normalized growth,"locus YIR030C, strain dcg1, stronger effect = lower value",0.922 (active)
same,normalized growth,"locus YJL092W, strain hpr5, stronger effect = lower value",0.969 (inactive)
same,normalized growth,"locus YJL095W, strain BCK1 (second series), stronger effect = lower value",0.869 (active)
same,normalized growth,"locus YJL095W, strain BCK1, stronger effect = lower value",0.777 (active) and 0.981 (inactive)
same,normalized growth,"locus YJL115W, strain asf1, stronger effect = lower value",0.98 (inactive)
same,normalized growth,"locus YJL129C, strain trk1, stronger effect = lower value",0.865 (active)
same,normalized growth,"locus YJL134W, strain LCB3, stronger effect = lower value",0.98 (inactive)
same,normalized growth,"locus YJL154C, strain vps35, stronger effect = lower value",0.986 (inactive)
same,normalized growth,"locus YJL164C, strain tpk1, stronger effect = lower value",0.929 (inactive)
same,normalized growth,"locus YJL166W, strain qcr8, stronger effect = lower value",0.916 (inactive)
same,normalized growth,"locus YJL168C, strain set2, stronger effect = lower value",0.934 (inactive)
same,normalized growth,"locus YJL187C, strain SWE1 (second series), stronger effect = lower value",0.96 (inactive)
same,normalized growth,"locus YJL187C, strain SWE1, stronger effect = lower value",0.969 (inactive)
same,normalized growth,"locus YJR043C, strain POL32, stronger effect = lower value",0.986 (inactive)
same,normalized growth,"locus YJR066W, strain TOR1, stronger effect = lower value",0.93 (inactive)
